This is an account of results in PubChem BioAssay (NCATS).

Several values for one entry are separate records, joined by “and”; a condition that tells them apart may be missing. Equal values may be shown once. Results filed as inconclusive are left out. The source holds several records for some structures; these can differ, active in one and inactive in another. Activity calls are given as the source filed them. The call rests on the fitted dose curve; in most records, active means well fitted curve in the direction sought with a large enough effect; inconclusive means small, poorly fitted or top-dose-only effect, or another doubt; inactive means no such curve, though single readings can be large; an effect the other way counts as inactive or inconclusive.

Assay [1] deals with Cytochrome P450 3A7 (Homo sapiens) (UniProt P24462). In words: Cytochrome P450 family 3 subfamily A member 7 (CYP3A7) small molecule antagonists: luciferase biochemical qHTS assay (AID 1963596). Further: on the % scale 0 is the no-effect control and ±100 the full control effect; nearly all actives have a fitted effect of over 40% in size. In outline: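 Recombinant CYP3A7 P450-Glo luminescent assay: enzyme-proluciferin substrate mix preincubated with compound 10 min at room temperature, reaction started with NADPH regeneration system for 1 h. Luciferin detected by luminescence; ketoconazole as positive control.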
For orientation: Quantitative high-throughput screening tests each substance at several concentrations.

The nature of assay [2]: Viability qHTS for spleen associated tyrosine kinase inhibitor (SYKi) naive MV4-11 cells (AID 1963823). Further: nearly all actives have a fitted effect of over 40% in size. Further: potency means the concentration at half of the fitted maximal effect. In outline: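 Compounds were dispensed acoustically onto plates, MV4-11 cells (SYKi-naive) added at 500 per well, and plates incubated 72 hr at 37 C. CellTiter-Glo was added and luminescence measured after 10 min.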
Assay [3] is described as follows: Viability qHTS for spleen associated tyrosine kinase inhibitor (SYKi) drug resistant MV4-11 cells (AID 1963824). Further: nearly all actives have a fitted effect of over 35% in size. Further: potency means the concentration at half of the fitted maximal effect. In outline: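 SYK inhibitor-resistant MV4-11 AML cells, 500 per well, added to predispensed compounds and incubated 72 hr at 37 C, 5% CO2. Viability measured by CellTiter-Glo luminescence after 10 min at room temperature.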
The nature of assay [4]: Cellular viability qHTS for adrenocortical cancer (ACC) cell line SW-13 (AID 1963989).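 Further: cells grown in serum-free medium with ITS supplement; on the % scale 0 is the no-effect control and ±100 the full control effect; nearly all actives have a fitted effect of over 65% in size.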 Conditions: SW-13 ACC cells viability, CellTiter-Glo, 48 h; activity (max response): stronger effect = lower value. In outline: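 Compound titrations (up to 46 uM final, in DMSO) were applied to SW-13 cells for 48 h at 37C/5% CO2. Reading used CellTiter-Glo after 20 min at room temperature; fitted curves yielded IC50 and efficacy.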

Assay [5] is described as follows: Cellular viability qHTS for adrenocortical cancer (ACC) cell line NCI-H295R (AID 1963990).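 Further: 0% = DMSO only wells and -100% = full killing with cytotoxic reference compound; nearly all actives have a fitted effect of over 60% in size.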 In outline:
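Readout: CellTiter-Glo luminescence, 20 min RT. Exposure: 48 h, 37C/5% CO2. Cells: NCI-H295R, ITS-DMEM serum-free. Range: up to 46 uM. Analysis: 4PL fit, IC50 plus efficacy.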

Cytochrome P450 3A7 (Homo sapiens), sequence (P24462 whole entry, looked up): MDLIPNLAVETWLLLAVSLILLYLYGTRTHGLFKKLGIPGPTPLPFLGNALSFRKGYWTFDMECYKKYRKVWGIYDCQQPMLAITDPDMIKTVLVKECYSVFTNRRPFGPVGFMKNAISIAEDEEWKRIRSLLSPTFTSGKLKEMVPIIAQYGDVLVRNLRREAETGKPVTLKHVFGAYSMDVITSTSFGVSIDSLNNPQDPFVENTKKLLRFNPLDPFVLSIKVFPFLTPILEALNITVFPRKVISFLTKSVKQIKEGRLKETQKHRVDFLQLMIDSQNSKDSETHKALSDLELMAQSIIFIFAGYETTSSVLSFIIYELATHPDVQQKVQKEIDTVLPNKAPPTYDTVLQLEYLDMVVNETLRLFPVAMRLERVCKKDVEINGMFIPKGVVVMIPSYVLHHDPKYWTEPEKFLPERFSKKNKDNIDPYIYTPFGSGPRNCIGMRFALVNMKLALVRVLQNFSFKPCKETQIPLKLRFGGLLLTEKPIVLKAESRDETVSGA

As to `Cc1cccc(OCC(O)CNC(C)(C)C)c1C` (stereo not given), the Potency result in assay [1], in assay [2], in assay [3] and in assay [5] was “inactive” in each case. Also, the activity (max response) in assay [4] is -1.22% (inactive).

In the case of `CCN1CCCC1CN` (stereo not given), the Potency entry in assay [1], in assay [2], in assay [3] and in assay [5] was “inactive” throughout. Further, in assay [4], the activity (max response) is -2.8% (inactive).

Regarding `NCCCNCCSP(=O)(O)O`, the activity change, negative = inhibition in assay [1] was 11.1% [at 11.5 µM] (inactive). Moreover, the viability (% of control) in assay [2] is 79.8% [at 9.25 µM] (inactive). In addition, the viability, % of control in assay [3] is 105% [at 9.25 µM] (inactive). Besides, in assay [4], the activity (max response) was 1.65% (inactive). For the same compound, the activity change, negative = viability loss in assay [5] was 0.548% [at 9.17 µM] (inactive).

On to `CCn1cc(C(=O)O)c(=O)c2cc3c(cc21)OCO3`, for which the Potency result in assay [1], in assay [2], in assay [3] and in assay [5] was “inactive” throughout. In addition, the activity (max response) in assay [4] is -2.41% (inactive).

`COC(=O)CCc1ccc(OCC(O)CNC(C)C)cc1` (stereo not given): the Potency entry in assay [1], in assay [2], in assay [3] and in assay [5] was “inactive” throughout. Also, the activity (max response) in assay [4] is -6.6% (inactive).

As for `C=CCN1CCc2nc(N)sc2CC1`, the Potency entry in assay [1], in assay [2], in assay [3] and in assay [5] was “inactive” in each case. In addition, in assay [4], the activity (max response) was 1.2% (inactive).

On to `Nc1ccc(/C=C/c2ccc(N)cc2S(=O)(=O)O)c(S(=O)(=O)O)c1`, for which, in assay [1], the activity change, negative = inhibition is 6.59% [at 0.91 µM] (inactive). For the same compound, the viability (% of control) in assay [2] is 106% [at 0.588 µM] (inactive). In addition, the viability, % of control in assay [3] is 94.1% [at 0.588 µM] (inactive). For the same compound, the activity (max response) in assay [4] is 11.4% (inactive). In assay [5], the activity change, negative = viability loss was -9.73% [at 0.587 µM] (inactive).

With `O=Cc1ccccc1C=O`, the Potency result in assay [1], in assay [2], in assay [3] and in assay [5] was “inactive” each time. Besides, the activity (max response) in assay [4] is 0.792% (inactive).

As for `CC(=O)Nc1ccc(S(=O)(=O)Nc2cc(C)on2)cc1`, the Potency entry in assay [1], in assay [2], in assay [3] and in assay [5] was “inactive” throughout. For the same compound, in assay [4], the activity (max response) was 11.6% (inactive).

On to `Cc1ccc(=O)n(-c2ccccc2)c1`, for which the Potency entry in assay [1], in assay [2], in assay [3] and in assay [5] was “inactive” throughout. Besides, the activity (max response) in assay [4] was 13.5% (inactive).

Consider `COC(=O)/C=C\C(=O)OC`, for which the Potency entry in assay [1], in assay [2], in assay [3] and in assay [5] was “inactive” each time. Further, in assay [4], the activity (max response) is 9.62% (inactive).

In the case of `Cc1cc(C)c(NC(=O)CN(CC(=O)O)CC(=O)O)c(C)c1Br`, the Potency entry in assay [1], in assay [2], in assay [3] and in assay [5] was “inactive” throughout. In addition, the activity (max response) in assay [4] was 9.39% (inactive).

With `O=C1CC(c2ccc(Cl)cc2)CC(=O)N1`, the Potency result in assay [1], in assay [2], in assay [3] and in assay [5] was “inactive” each time. Besides, in assay [4], the activity (max response) was 13.6% (inactive).

Turning to `OC1C(O)C(O)C(O)C(O)C1O` (stereo not given), the Potency entry in assay [1], in assay [2], in assay [3] and in assay [5] was “inactive” in each case. Besides, in assay [4], the activity (max response) was -3.11% (inactive).

For `CC1(C)O[C@@H]2C[C@H]3[C@@H]4C[C@H](F)C5=CC(=O)C=C[C@]5(C)[C@@]4(F)[C@@H](O)C[C@]3(C)[C@]2(C(=O)CO)O1`, the Potency entry in assay [1], in assay [2] and in assay [5] was “inactive” in each case. Besides, the Potency in assay [3] is 20.9 µM (active). Moreover, the activity (max response) in assay [4] was -5.78% (inactive) and 9.51% (inactive).

For the compound `O=C(O)C1CCC1`, the Potency entry in assay [1], in assay [2], in assay [3] and in assay [5] was “inactive” each time. In addition, the activity (max response) in assay [4] is 11.6% (inactive).

With `O=C(NCC(O)CO)c1c(I)c(C(=O)NCC(O)CO)c(I)c(N(CCO)C(=O)CO)c1I` (stereo not given), the Potency entry in assay [1], in assay [2], in assay [3] and in assay [5] was “inactive” each time. Moreover, in assay [4], the activity (max response) is -7.35% (inactive).

For `Nc1ncnc2c1C(=O)N(c1ccc(C3CCC(CC(=O)O)CC3)cc1)CCO2` (stereo not given), the Potency entry in assay [1], in assay [2], in assay [3] and in assay [5] was “inactive” in each case. In addition, in assay [4], the activity (max response) is 10.6% (inactive).

Turning to `COC(=O)c1cc(Cl)ccc1OC`, the Potency entry in assay [1], in assay [2], in assay [3] and in assay [5] was “inactive” each time. Also, the activity (max response) in assay [4] was -2.06% (inactive).

With `Cc1cc2c(cc1CC(=O)c1sccc1S(=O)(=O)Nc1onc(C)c1Cl)OCO2`, the Potency result in assay [1], in assay [2], in assay [3] and in assay [5] was “inactive” throughout. In addition, the activity (max response) in assay [4] is 2.25% (inactive) and -17.1% (inactive).

As to `CN(C)c1ccc(O)c2c1C[C@H]1C[C@H]3[C@H](N(C)C)C(=O)C(C(N)=O)=C(O)[C@@]3(O)C(=O)C1=C2O`, the Potency result in assay [1] and in assay [5] was “inactive” throughout. For the same compound, the Potency in assay [2] and in assay [3] was 20.9 µM (active) in each case. In addition, the activity (max response) in assay [4] is -4.3% (inactive) and 1.01% (inactive).

For `O=C(O)CP(=O)(O)O`, the Potency entry in assay [1], in assay [2], in assay [3] and in assay [5] was “inactive” throughout. Moreover, in assay [4], the activity (max response) was 1.41% (inactive).

As for `COC(=O)/C=C(/C)N`, the Potency result in assay [1], in assay [3] and in assay [5] was “inactive” each time. The Potency in assay [2] is 16.8 µM (active). For the same compound, the activity (max response) in assay [4] is 13.3% (inactive).

For the compound `Cc1cccc(C)c1NC(=O)CN1CCCCCC1`, the Potency result in assay [1], in assay [2], in assay [3] and in assay [5] was “inactive” throughout. Besides, the activity (max response) in assay [4] is 6.22% (inactive).

Consider `C=C1[C@H](CO)[C@@H](O)C[C@@H]1n1cnc2c(=O)[nH]c(N)nc21`, for which the Potency entry in assay [1], in assay [3] and in assay [5] was “inactive” in each case. The Potency entry in assay [2] is “inactive and 16.4 µM (active)”. Also, the activity (max response) in assay [4] is -5.41% (inactive).

As to `O=C1OC(OC(=O)c2cccnc2Nc2cccc(C(F)(F)F)c2)c2ccccc21` (stereo not given), the Potency result in assay [1], in assay [2], in assay [3] and in assay [5] was “inactive” each time. In addition, in assay [4], the activity (max response) is 6.27% (inactive).

As for `CN1CCN(C(=O)C2CCCCC2)CC1`, the Potency entry in assay [1], in assay [2], in assay [3] and in assay [5] was “inactive” in each case. In assay [4], the activity (max response) is 7.59% (inactive).

For `CC(=O)Oc1cccc(C)c1`, the Potency result in assay [1], in assay [2], in assay [3] and in assay [5] was “inactive” throughout. Besides, the activity (max response) in assay [4] was 17.7% (inactive).
